Growth data for seven compounds are collected here from PubChem BioAssay (NCI).

Assay in all cases: NCI-60 one-dose screen, 48 h (100 = growth as untreated, 0 = no growth, -100 = all killed)
Details in all cases: 10 µM unless noted

Assay [1] relates to K-562 leukemia.
For assay [2], the system named is MALME-3M melanoma.
The test system of assay [3] is MDA-MB-231 breast.
For assay [4], the system named is RXF 393 renal.
In assay [5] the test system is SF-268 CNS.
The test system of assay [6] is SF-295 CNS.
Assay [7] deals with SF-539 CNS.
The test system of assay [8] is UACC-257 melanoma.
Assay [9] relates to M14 melanoma.
The subject of assay [10] is HCT-15 colon.
The subject of assay [11] is HT29 colon.
Assay [12] relates to SNB-75 CNS.
Assay [13] has as its system SNB-19 CNS.
For assay [14], the system named is U251 CNS.
For assay [15], the system named is PC-3 prostate.
For assay [16], the system named is SK-MEL-5 melanoma.
Assay [17] concerns UACC-62 melanoma.
Assay [18] concerns LOX IMVI melanoma.
Assay [19] concerns SK-MEL-28 melanoma.
The subject of assay [20] is SK-MEL-2 melanoma.

Molecules are shown by their SMILES. This is part of a sample that, as a whole, favours compounds with a hit. Of some 83,000 tested, about 20% had one in any assay.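 Testing used 96-well plates and a 48-hour single-concentration exposure. Example: -40 means 40% of the starting cells died.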 Unmarked numbers belong to inactive results. Activity calls are given as the source filed them. The calls were made as follows: active = growth percent below 10; inactive = the rest.

With `COc1cccc(-c2nn(-c3ccccc3)cc2-c2ccnc(N3CCN(C(=O)Nc4ccc(F)cc4)CC3)c2)c1`, the growth was 30.8% in assay [1]; 76.7% in [2]; 52.6% in assay [3]; 63.4% in assay [4]; 85.3% in assay [5]; 64.8% in [6]. Moreover, the growth is 66.9% in assay [7]; 85.8% in [8]; 32.4% in assay [9]; 35.8% in assay [10]; 70% in assay [11]; 66.5% in [12]. In addition, the growth in assay [13] is 64.5%; in assay [14], 67.4%; in assay [15], 44.3%; in assay [16] it was 42.5%; in [17], 43.8%; in assay [18] it was 59%. Further, the growth is 69.6% in [19] and 51.1% in assay [20].
For `Clc1ccc2c(NCCCn3ccnc3)c3oc4ccccc4c3nc2c1`, the growth in assay [1] was 8.56% (active); in assay [2], 43.2%; in assay [3] it was 36.7%; in assay [4] it was 32.3%; in assay [5], 45.3%; in assay [6] it was 26.3%. Also, the growth in assay [7] was 27.4%; in assay [8] it was 80.7%; in assay [9], 61.7%; in assay [10], 13.7%; in assay [11], 19.4%; in assay [12] it was 47.8%. For the same compound, the growth in assay [13] was 57.1%; in assay [14], 19.6%; in assay [15] it was 47.9%; in [16] it was 76%; in assay [17], 66.1%; in assay [18], 14.4%. Moreover, the values for the growth in [19] and in assay [20] were 68.2% and 84.9%, respectively.
For `COc1cc(OC)c(C2SCC(=O)N2Nc2ncnc3ccccc23)cc1OC` (stereo not given), the growth in [1] is 105%; in [2] it was 96.2%; in [3] it was 98.8%; in assay [4] it was 124%; in [5], 107%; in assay [6] it was 102%. Further, the growth in assay [7] was 95.3%; in assay [8], 108%; in [9], 107%; in assay [10], 103%; in assay [11], 113%; in assay [12], 101%. Besides, the growth in assay [13] was 99.4%; in assay [14], 105%; in assay [15], 107%; in assay [16], 102%; in assay [17], 97.6%; in assay [18] it was 117%. Also, the growth in assay [19] is 104%; in assay [20], 123%.
`CS(=O)(=O)c1ccc(-c2nc3ccccn3c2-c2nc3ccc([N+](=O)[O-])cc3[nH]2)cc1`: the growth in assay [1] is 91.3%; in assay [2], 86%; in assay [3] it was 86.5%; in [4] it was 101%; in [5], 94.1%; in assay [6], 92.2%. For the same compound, the growth in assay [7] is 89.5%; in assay [8] it was 106%; in [9], 97.3%; in [10], 97.1%; in [11], 109%; in assay [12], 82.9%. Moreover, the growth in assay [13] is 99.6%; in assay [14] it was 104%; in [15], 86.3%; in [16], 95.2%; in assay [17], 88.6%; in assay [18], 100%. For the same compound, the growth is 98% in assay [19] and 105% in assay [20].
With `OC1CCN(CCCOc2c3ccccc3nc3c2oc2ccc(Cl)cc23)CC1`, the growth in [1] is 3.22% (active); in [2], 1.25% (active); in [3], 17%; in assay [4], -10.8% (active); in assay [5], 22.8%; in assay [6], 8.74% (active). Moreover, the growth in assay [7] was 14.6%; in assay [8], 23.6%; in assay [9], -4.12% (active); in [10], 10.1%; in assay [11] it was 1.25% (active); in assay [12], 21%. Besides, the growth in assay [13] is 21.8%; in [14] it was 21.7%; in assay [15], 8.35% (active); in assay [16], 26.6%; in assay [17], -19.5% (active); in [18] it was -73.8% (active). In addition, the values for the growth in assay [19] and in assay [20] were 24.9% and 14%, respectively.
As for `CNC(=O)c1cc(-c2ccc(NC(=O)Nc3ccc(N4CCN(C)CC4)c(C(F)(F)F)c3)cc2)nc2cccnc12`, the growth was -56.9% (active) in assay [1]; -85.5% (active) in assay [2]; -78.4% (active) in [3]; -78.3% (active) in assay [4]; -71.3% (active) in assay [5]; -94.5% (active) in assay [6]. Further, the growth in assay [7] is -89.2% (active); in assay [8], -94.3% (active); in [9] it was -94.2% (active); in assay [10], -79.5% (active); in assay [11], -89.3% (active); in assay [12], -83.1% (active). The growth in assay [13] was -79.4% (active); in [14], -94.2% (active); in [15], -90.6% (active); in assay [16] it was -96.6% (active); in [17], -83.8% (active); in assay [18], -92.5% (active). The growth in assay [19] was -92.2% (active); in assay [20], -80.7% (active).
As to `CCC/C=C/C=C/C(=O)N[C@@H](Cc1cc(F)cc(F)c1)C(=O)N[C@@H]1C(=O)N2CCC[C@H]2C(=O)N2CCCC[C@H]2C(=O)N[C@@H](C)C(=O)N2C[C@H](C)C[C@H]2C(=O)O[C@H]1C`, the growth was 17.6% in assay [1]; 30.8% in [2]; 28.7% in [3]; 46.3% in [4]; 31.3% in assay [5]; 10.3% in assay [6]. Moreover, the growth in assay [7] is 38.3%; in [8], 17%; in assay [9], 16.5%; in [10], 16.2%; in assay [11], 9.05% (active); in assay [12], 28.5%. Further, the growth in [13] is 25.8%; in assay [14], 26.8%; in assay [15] it was 14.5%; in assay [16] it was 10.5%; in assay [17], 13.6%; in assay [18], -25.3% (active). Further, the growth is 29% in assay [19] and -12.9% (active) in assay [20].
